According to PubChem BioAssay (NCI):
Compounds without any hit were thinned out: in the full panel of roughly 79,000, 15% have a hit. The source made the active and inactive calls. No stated cut-off is given here; in the data, active means growth inhibition above about 70%; inactive means the rest.

Columns and labels:
[1] = NCI Yeast Anticancer Drug Screen. Data for the rad52 strain (AID 147);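 further: 0% = growth of vehicle-treated control cultures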; settings: S. cerevisiae rad52 mutant growth inhibition, stronger effect = higher value
Outline: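 Read-out: growth inhibition versus vehicle-treated controls. Cells were a DNA repair-deficient yeast strain treated with compounds.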

[2] = NCI Yeast Anticancer Drug Screen. Data for the wt1 strain (AID 149);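 further: 0% = growth of vehicle-treated wt1 cultures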; settings: S. cerevisiae wt1 strain (SPY 50644) growth inhibition, stronger effect = higher value
Outline: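 Yeast wt1 strain exposed to compounds; growth inhibition measured relative to vehicle-treated controls.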

[3] = NCI Yeast Anticancer Drug Screen. Data for the rad50EPP+ strain (AID 151);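 further: 0% = growth of vehicle-treated control cultures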; settings: S. cerevisiae rad50 mutant strain, stronger effect = higher value
Outline: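 Growth inhibition read against vehicle controls in rad50EPP+ yeast, a strain altered in DNA damage repair, after compound exposure.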

[4] = NCI Yeast Anticancer Drug Screen. Data for the rad50 strain (AID 155);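 further: 0% = growth of vehicle-only cultures of the same strain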; settings: S. cerevisiae rad50 strain growth inhibition, stronger effect = higher value
Outline: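 Yeast carrying a defined DNA repair defect were exposed to test compounds, and growth was compared with vehicle-treated controls to give percent inhibition.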

[5] = NCI Yeast Anticancer Drug Screen. Data for the mec2-1 strain (AID 157); settings: S. cerevisiae mec2-1 strain, stronger effect = higher value
Outline: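 Yeast mec2-1 mutant treated with compound. Readout: growth inhibition vs vehicle controls.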

[6] = NCI Yeast Anticancer Drug Screen. Data for the rad14 strain (AID 159);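 further: 0% = growth of vehicle-treated control cultures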; settings: S. cerevisiae rad14 strain growth inhibition, stronger effect = higher value
Outline: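 Yeast cells carrying a defined DNA-repair defect were exposed to compounds, and growth inhibition was calculated relative to vehicle-treated control cultures.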

[7] = NCI Yeast Anticancer Drug Screen. Data for the sgs1 mgt1 strain (AID 161);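 further: 0% = growth of cultures given vehicle only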; settings: S. cerevisiae sgs1 mgt1 strain, stronger effect = higher value
Outline: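 Test agents were incubated with a DNA-repair-mutant yeast strain. Growth was then read and compared against vehicle-treated controls.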

[8] = NCI Yeast Anticancer Drug Screen. Data for the CLN2oe strain (AID 163);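 further: 0% = growth of vehicle-only control cultures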; settings: S. cerevisiae CLN2oe strain, stronger effect = higher value
Outline: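 Read-out: yeast growth inhibition, expressed relative to vehicle-only controls. The strain bears an engineered cell-cycle alteration.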

[9] = NCI Yeast Anticancer Drug Screen. Data for the cln2 rad14 strain (AID 165);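 further: 0% = growth equal to vehicle treated cultures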; settings: S. cerevisiae cln2 rad14 strain, stronger effect = higher value
Outline: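 cln2 rad14 yeast strain; compound exposure; growth inhibition read vs vehicle controls.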

[10] = NCI Yeast Anticancer Drug Screen. Data for the bub3 strain (AID 167); settings: S. cerevisiae bub3 mutant strain, stronger effect = higher value
Outline: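 Compounds were applied to a genetically altered yeast strain carrying a cell-cycle control defect. Growth inhibition was scored against vehicle-treated controls.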

[11] = NCI Yeast Anticancer Drug Screen. Data for the wt2 strain (AID 169);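 further: 0% = growth of vehicle-treated yeast cultures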; settings: S. cerevisiae wt2 strain growth inhibition, stronger effect = higher value
Outline: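 Read-out: growth inhibition versus vehicle-treated control cultures after compound exposure of the yeast strain.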

[12] = NCI Yeast Anticancer Drug Screen. Data for the mlh1 strain (AID 171);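 further: 0% = growth of vehicle-treated control cultures of the same strain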; settings: S. cerevisiae mlh1 strain growth inhibition, stronger effect = higher value
Outline: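 Read-out: growth inhibition versus vehicle controls. Strain: engineered yeast with a defined DNA repair or cell cycle defect, compound-treated.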

[13] = NCI Yeast Anticancer Drug Screen. Data for the sgs1 strain (AID 173);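 further: 0% = growth of vehicle-only control cultures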; settings: S. cerevisiae sgs1 mutant, stronger effect = higher value
Outline: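 Read-out: yeast growth inhibition relative to vehicle controls, following compound exposure of a strain with a defined DNA repair/cell cycle alteration.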

[14] = NCI Yeast Anticancer Drug Screen. Data for the mlh1 rad18 strain (AID 175); settings: S. cerevisiae mlh1 rad18 strain growth inhibition, stronger effect = higher value
Outline: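 Yeast w/ defined DNA-repair lesions; compound exposure; growth vs vehicle controls → % inhibition.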

[15] = NCI Yeast Anticancer Drug Screen. Data for the rad18 strain (AID 177); settings: S. cerevisiae rad18 mutant growth inhibition, stronger effect = higher value
Outline: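 Readout: growth inhibition vs vehicle controls. Cells: genetically altered yeast strain, DNA repair defect.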

[16] = NCI Yeast Anticancer Drug Screen. Data for the mgt1 strain (AID 153); settings: S. cerevisiae mgt1 mutant growth inhibition, stronger effect = higher value
Outline: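 mgt1 yeast grown with test compound; read-out is growth inhibition versus vehicle-treated cultures.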

[17] = at 5.0 µM (retest, dose inferred, filed as 0.5)
[18] = at 50.0 µM (retest, dose inferred, filed as 5.0)

Measured: growth inhibition

CC1CCCN(CCc2ccccc2)CC1 (stereo unspecified)
inactive: [1]; at 1.2 µM 1% | [1]; at 3.7 µM 4% | [1]; at 11.0 µM 11% | [1]; at 33.0 µM 16% | [1]; at 100.0 µM 26% | [2]; at 1.2 µM 2% | [2]; at 3.7 µM 8% | [2]; at 11.0 µM 8% | [2]; at 33.0 µM 7% | [2]; at 100.0 µM 5% | [3]; at 1.2 µM 2% | [3]; at 3.7 µM 3% | [3]; at 11.0 µM 4% | [3]; at 33.0 µM 4% | [3]; at 100.0 µM 5% | [4]; at 1.2 µM 1% | [4]; at 3.7 µM 6% | [4]; [17] -8% | [4]; at 11.0 µM 10% | [4]; at 33.0 µM 13% | [4]; [18] 66% | [4]; at 50.0 µM 17.4% | [4]; at 100.0 µM 14% | [5]; at 1.2 µM 0% | [5]; at 3.7 µM 8% | [5]; [17] -13% | [5]; at 11.0 µM 12% | [5]; at 33.0 µM 15% | [5]; [18] 11% | [5]; at 50.0 µM 20.9% | [5]; at 100.0 µM 22% | [6]; at 1.2 µM 2% | [6]; at 3.7 µM 14% | [6]; at 11.0 µM 29% | [6]; at 33.0 µM 33% | [6]; at 100.0 µM 31% | [7]; [17] 13% | [7]; at 50.0 µM 28.8% | [8]; at 1.2 µM -5% | [8]; at 3.7 µM -8% | [8]; at 11.0 µM 18% | [8]; at 33.0 µM 30% | [8]; at 100.0 µM 43% | [9]; [17] 5% | [9]; [18] 37% | [9]; at 50.0 µM 58.6% | [10]; at 1.2 µM -3% | [10]; at 3.7 µM 0% | [10]; [17] 2% | [10]; at 11.0 µM 9% | [10]; at 33.0 µM 21% | [10]; at 50.0 µM 46.6% | [10]; at 100.0 µM 25% | [11]; at 1.2 µM 2% | [11]; at 3.7 µM 4% | [11]; at 11.0 µM 6% | [11]; at 33.0 µM 8% | [11]; at 100.0 µM 10% | [12]; at 1.2 µM 1% | [12]; at 3.7 µM 4% | [12]; at 11.0 µM 10% | [12]; at 33.0 µM 15% | [12]; at 100.0 µM 14% | [13]; at 1.2 µM 0% | [13]; at 3.7 µM 7% | [13]; at 11.0 µM 16% | [13]; at 33.0 µM 23% | [13]; at 100.0 µM 21% | [14]; [17] 19% | [14]; at 50.0 µM 34.9% | [15]; at 1.2 µM 3% | [15]; at 3.7 µM 7% | [15]; at 11.0 µM 15% | [15]; at 33.0 µM 12% | [15]; at 100.0 µM 16%
active: [7]; [18] 76% | [10]; [18] 83% | [14]; [18] 78%

O=C(O)CCCOc1cc(Cl)c(Cl)cc1Cl
inactive: [1]; at 1.2 µM -13% | [1]; at 3.7 µM -4% | [1]; at 11.0 µM 1% | [1]; at 33.0 µM 45% | [2]; at 1.2 µM -1% | [2]; at 3.7 µM -9% | [2]; at 11.0 µM 2% | [2]; at 33.0 µM 22% | [3]; at 1.2 µM -10% | [3]; at 3.7 µM -6% | [3]; at 11.0 µM 13% | [3]; at 33.0 µM 43% | [16]; at 1.2 µM -17% | [16]; at 3.7 µM -32% | [16]; at 11.0 µM -13% | [16]; at 33.0 µM 35% | [4]; at 1.2 µM -10% | [4]; at 3.7 µM -17% | [4]; [17] 40% | [4]; at 11.0 µM -5% | [4]; at 33.0 µM 42% | [5]; at 1.2 µM -24% | [5]; at 3.7 µM -13% | [5]; [17] 52% | [5]; at 11.0 µM 4% | [5]; at 33.0 µM 34% | [7]; [17] -17% | [7]; [18] 18% | [8]; at 1.2 µM 0% | [8]; at 3.7 µM -15% | [8]; at 11.0 µM -11% | [8]; at 33.0 µM 4% | [8]; at 100.0 µM 60% | [9]; [17] 10% | [9]; [18] 47% | [10]; at 1.2 µM -6% | [10]; at 3.7 µM -3% | [10]; [17] 28% | [10]; at 11.0 µM -2% | [10]; at 33.0 µM 43% | [10]; [18] 52% | [11]; at 1.2 µM -6% | [11]; at 3.7 µM -11% | [11]; at 11.0 µM -4% | [11]; at 33.0 µM 30% | [12]; at 1.2 µM -20% | [12]; at 3.7 µM -27% | [12]; at 11.0 µM 2% | [12]; at 33.0 µM 40% | [13]; at 1.2 µM -13% | [13]; at 3.7 µM -18% | [13]; at 11.0 µM 2% | [13]; at 33.0 µM 43% | [14]; [17] 42% | [15]; at 1.2 µM -33% | [15]; at 3.7 µM -21% | [15]; at 11.0 µM -7% | [15]; at 33.0 µM 41%
active: [1]; at 100.0 µM 75% | [2]; at 100.0 µM 71% | [3]; at 100.0 µM 70% | [16]; at 100.0 µM 80% | [4]; [18] 98% | [4]; at 50.0 µM 82% | [4]; at 100.0 µM 78% | [5]; [18] 98% | [5]; at 50.0 µM 74.8% | [5]; at 100.0 µM 90% | [7]; at 50.0 µM 77.2% | [9]; at 50.0 µM 75.5% | [10]; at 50.0 µM 83.4% | [10]; at 100.0 µM 78% | [11]; at 100.0 µM 80% | [12]; at 100.0 µM 80% | [13]; at 100.0 µM 76% | [14]; [18] 99% | [14]; at 50.0 µM 78.7% | [15]; at 100.0 µM 77%
